Measured values from PubChem BioAssay (NCI).
This is part of a sample that, as a whole, favours compounds with a hit. Of some 79,000 tested, about 15% had one in any assay. Calls of active or inactive are those of the source. No stated cut-off is given here; in the data, active means growth inhibition above about 70%; inactive means the rest.

Experiments:
[1] = NCI Yeast Anticancer Drug Screen. Data for the rad52 strain (AID 147);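 further: 0% = growth of vehicle-treated control cultures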; details: S. cerevisiae rad52 mutant growth inhibition, hits give high values
Procedure, shortened: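 Genetically altered yeast (DNA damage repair defect) treated with compound; inhibition calculated relative to vehicle.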

[2] = NCI Yeast Anticancer Drug Screen. Data for the wt1 strain (AID 149);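 further: 0% = growth of vehicle-treated wt1 cultures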; details: S. cerevisiae wt1 strain (SPY 50644) growth inhibition, hits give high values
Procedure, shortened: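 The wt1 strain was treated with compounds, and growth was compared with vehicle-treated cultures to give inhibition.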

[3] = NCI Yeast Anticancer Drug Screen. Data for the mgt1 strain (AID 153); details: S. cerevisiae mgt1 mutant growth inhibition, hits give high values
Procedure, shortened: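 Read-out: yeast growth inhibition vs vehicle control. Strain mgt1, drawn from a panel altered in DNA damage repair or cell cycle control.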

[4] = NCI Yeast Anticancer Drug Screen. Data for the rad50 strain (AID 155);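 further: 0% = growth of vehicle-only cultures of the same strain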; details: S. cerevisiae rad50 strain growth inhibition, hits give high values
Procedure, shortened: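 Cells are treated with compound, grown, and their growth is then scored against vehicle-only cultures of the same repair-deficient yeast strain.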

[5] = NCI Yeast Anticancer Drug Screen. Data for the mec2-1 strain (AID 157); details: S. cerevisiae mec2-1 strain, hits give high values
Procedure, shortened: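 Cells of the genetically defined mec2-1 yeast strain are incubated with test compound. Inhibition of growth is calculated against vehicle-treated controls.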

[6] = NCI Yeast Anticancer Drug Screen. Data for the rad14 strain (AID 159);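 further: 0% = growth of vehicle-treated control cultures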; details: S. cerevisiae rad14 strain growth inhibition, hits give high values
Procedure, shortened: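 Readout: yeast growth inhibition, referenced to vehicle-only cultures. Strain bears a defined alteration in DNA damage repair.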

[7] = NCI Yeast Anticancer Drug Screen. Data for the sgs1 mgt1 strain (AID 161);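 further: 0% = growth of cultures given vehicle only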; details: S. cerevisiae sgs1 mgt1 strain, hits give high values
Procedure, shortened: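 Genetically altered yeast, compound exposure, growth inhibition relative to vehicle.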

[8] = NCI Yeast Anticancer Drug Screen. Data for the CLN2oe strain (AID 163);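 further: 0% = growth of vehicle-only control cultures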; details: S. cerevisiae CLN2oe strain, hits give high values
Procedure, shortened: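 Strain altered in cell-cycle control, incubated with compound; growth compared to solvent-treated controls.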

[9] = NCI Yeast Anticancer Drug Screen. Data for the cln2 rad14 strain (AID 165);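 further: 0% = growth equal to vehicle treated cultures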; details: S. cerevisiae cln2 rad14 strain, hits give high values
Procedure, shortened: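 The screen exposed genetically defined yeast (cln2 rad14) to test compounds and scored growth inhibition relative to vehicle-treated controls.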

[10] = NCI Yeast Anticancer Drug Screen. Data for the bub3 strain (AID 167); details: S. cerevisiae bub3 mutant strain, hits give high values
Procedure, shortened: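 Part of a panel of yeast mutants defective in DNA damage repair or cell cycle regulation. Each strain is grown with compound, and inhibition is calculated relative to solvent-treated cultures.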

[11] = NCI Yeast Anticancer Drug Screen. Data for the wt2 strain (AID 169);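 further: 0% = growth of vehicle-treated yeast cultures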; details: S. cerevisiae wt2 strain growth inhibition, hits give high values
Procedure, shortened: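 Steps: yeast strain treated with compound; growth recorded; inhibition calculated relative to cultures given vehicle alone.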

[12] = NCI Yeast Anticancer Drug Screen. Data for the mlh1 strain (AID 171);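 further: 0% = growth of vehicle-treated control cultures of the same strain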; details: S. cerevisiae mlh1 strain growth inhibition, hits give high values
Procedure, shortened: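 Yeast screen: mutant strain plus compound, growth scored against vehicle control wells.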

[13] = NCI Yeast Anticancer Drug Screen. Data for the mlh1 rad18 strain (AID 175); details: S. cerevisiae mlh1 rad18 strain growth inhibition, hits give high values
Procedure, shortened: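 Compound-treated yeast growth, normalised to vehicle controls. Strain bears defined DNA repair mutations.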

[14] = NCI Yeast Anticancer Drug Screen. Data for the rad18 strain (AID 177); details: S. cerevisiae rad18 mutant growth inhibition, hits give high values
Procedure, shortened: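 Inhibition values reflect reduced yeast growth compared with vehicle-treated controls, using a strain engineered with a DNA damage repair defect.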

[15] = NCI Yeast Anticancer Drug Screen. Data for the sgs1 strain (AID 173);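 further: 0% = growth of vehicle-only control cultures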; details: S. cerevisiae sgs1 mutant, hits give high values
Procedure, shortened: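 Inhibition of yeast growth served as the measure. The mutant strain was treated with each compound, and growth was normalised to cultures receiving vehicle alone.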

[16] = at 5.0 µM (retest, dose inferred, filed as 0.5)
[17] = at 50.0 µM (retest, dose inferred, filed as 5.0)

Measured: growth inhibition

O=C1C(Br)=C(c2ccccc2)O/C1=C/C(=O)c1ccc(Br)cc1
active: [1]; at 100.0 µM 75% | [3]; at 100.0 µM 88% | [5]; at 100.0 µM 92% | [6]; at 100.0 µM 96% | [10]; at 100.0 µM 84% | [12]; at 100.0 µM 89% | [14]; at 100.0 µM 79%
inactive: [1]; at 1.2 µM 2% | [1]; at 3.7 µM 6% | [1]; at 11.0 µM 12% | [1]; at 33.0 µM 26% | [2]; at 1.2 µM 3% | [2]; at 3.7 µM 5% | [2]; at 11.0 µM 10% | [2]; at 33.0 µM 16% | [2]; at 100.0 µM 44% | [3]; at 1.2 µM 2% | [3]; at 3.7 µM 5% | [3]; at 11.0 µM 10% | [3]; at 33.0 µM 36% | [4]; at 1.2 µM 4% | [4]; at 3.7 µM 5% | [4]; [16] -21% | [4]; at 11.0 µM 11% | [4]; at 33.0 µM 18% | [4]; [17] 34% | [4]; at 50.0 µM 24.2% | [4]; at 100.0 µM 49% | [5]; at 1.2 µM -1% | [5]; at 3.7 µM 5% | [5]; [16] -6% | [5]; at 11.0 µM 8% | [5]; at 33.0 µM 20% | [5]; [17] 25% | [5]; at 50.0 µM 21.1% | [6]; at 1.2 µM 3% | [6]; at 3.7 µM 6% | [6]; at 11.0 µM 13% | [6]; at 33.0 µM 28% | [7]; [16] -7% | [7]; [17] 39% | [7]; at 50.0 µM 53.9% | [8]; at 1.2 µM 1% | [8]; at 3.7 µM 1% | [8]; at 11.0 µM 4% | [8]; at 33.0 µM 9% | [8]; at 100.0 µM 18% | [9]; [16] -13% | [9]; [17] 12% | [9]; at 50.0 µM 29.7% | [10]; at 1.2 µM -2% | [10]; at 3.7 µM -2% | [10]; [16] -16% | [10]; at 11.0 µM -1% | [10]; at 33.0 µM 6% | [10]; [17] 21% | [10]; at 50.0 µM 15.4% | [11]; at 1.2 µM 1% | [11]; at 3.7 µM 3% | [11]; at 11.0 µM 7% | [11]; at 33.0 µM 31% | [11]; at 100.0 µM 69% | [12]; at 1.2 µM -2% | [12]; at 3.7 µM 1% | [12]; at 11.0 µM 9% | [12]; at 33.0 µM 20% | [13]; [16] -16% | [13]; [17] 62% | [13]; at 50.0 µM 52.6% | [14]; at 1.2 µM 2% | [14]; at 3.7 µM 3% | [14]; at 11.0 µM 13% | [14]; at 33.0 µM 25%

CCOC(=O)C(C(=O)OCC)=P(c1ccccc1)(c1ccccc1)c1ccccc1
active: [1]; at 100.0 µM 95% | [2]; at 100.0 µM 93% | [3]; at 100.0 µM 78% | [4]; at 100.0 µM 96% | [5]; at 100.0 µM 98% | [6]; at 100.0 µM 93% | [8]; at 100.0 µM 84% | [10]; at 100.0 µM 93% | [11]; at 100.0 µM 95% | [12]; at 100.0 µM 92% | [15]; at 100.0 µM 94% | [14]; at 100.0 µM 95%
inactive: [1]; at 1.2 µM 0% | [1]; at 3.7 µM 0% | [1]; at 11.0 µM 2% | [1]; at 33.0 µM 0% | [2]; at 1.2 µM 0% | [2]; at 3.7 µM 1% | [2]; at 11.0 µM 1% | [2]; at 33.0 µM -3% | [3]; at 1.2 µM 0% | [3]; at 3.7 µM 3% | [3]; at 11.0 µM 1% | [3]; at 33.0 µM -6% | [4]; at 1.2 µM -58% | [4]; at 3.7 µM 0% | [4]; [16] -2% | [4]; at 11.0 µM -3% | [4]; at 33.0 µM -3% | [4]; [17] 36% | [4]; at 50.0 µM 12.4% | [5]; at 1.2 µM 0% | [5]; at 3.7 µM -1% | [5]; [16] 1% | [5]; at 11.0 µM 0% | [5]; at 33.0 µM 0% | [5]; [17] 16% | [5]; at 50.0 µM 12.1% | [6]; at 1.2 µM 0% | [6]; at 3.7 µM 2% | [6]; at 11.0 µM 5% | [6]; at 33.0 µM 6% | [7]; [16] -10% | [7]; [17] 60% | [7]; at 50.0 µM 47% | [8]; at 1.2 µM 0% | [8]; at 3.7 µM -1% | [8]; at 11.0 µM -1% | [8]; at 33.0 µM -2% | [9]; [16] 0% | [9]; [17] -3% | [9]; at 50.0 µM -2.05% | [10]; at 1.2 µM -1% | [10]; at 3.7 µM 1% | [10]; [16] -3% | [10]; at 11.0 µM 1% | [10]; at 33.0 µM -3% | [10]; [17] 19% | [10]; at 50.0 µM 5% | [11]; at 1.2 µM -2% | [11]; at 3.7 µM -3% | [11]; at 11.0 µM -4% | [11]; at 33.0 µM -9% | [12]; at 1.2 µM 1% | [12]; at 3.7 µM -2% | [12]; at 11.0 µM 0% | [12]; at 33.0 µM 1% | [15]; at 1.2 µM 0% | [15]; at 3.7 µM 0% | [15]; at 11.0 µM 0% | [15]; at 33.0 µM 4% | [13]; [16] 0% | [13]; [17] 26% | [13]; at 50.0 µM 21.1% | [14]; at 1.2 µM 1% | [14]; at 3.7 µM 7% | [14]; at 11.0 µM 16% | [14]; at 33.0 µM 12%

CN1C(=O)c2ccc3ccccc3c2C1=O
active: [4]; at 50.0 µM 84.5% | [4]; at 100.0 µM 70%
inactive: [1]; at 1.2 µM 7% | [1]; at 3.7 µM 11% | [1]; at 11.0 µM 35% | [1]; at 33.0 µM 53% | [1]; at 100.0 µM 68% | [2]; at 1.2 µM 2% | [2]; at 3.7 µM 3% | [2]; at 11.0 µM 17% | [2]; at 33.0 µM 25% | [2]; at 100.0 µM 25% | [3]; at 1.2 µM 1% | [3]; at 3.7 µM 1% | [3]; at 11.0 µM 20% | [3]; at 33.0 µM 18% | [3]; at 100.0 µM 25% | [4]; at 1.2 µM 12% | [4]; at 3.7 µM 32% | [4]; [16] 4% | [4]; at 11.0 µM 61% | [4]; at 33.0 µM 63% | [4]; [17] 62% | [5]; at 1.2 µM -5% | [5]; at 3.7 µM 0% | [5]; [16] 0% | [5]; at 11.0 µM 0% | [5]; at 33.0 µM 17% | [5]; [17] 29% | [5]; at 50.0 µM 41.9% | [5]; at 100.0 µM 26% | [6]; at 1.2 µM 3% | [6]; at 3.7 µM 8% | [6]; at 11.0 µM 20% | [6]; at 33.0 µM 32% | [6]; at 100.0 µM 43% | [7]; [16] 27% | [7]; [17] 54% | [7]; at 50.0 µM 43% | [8]; at 1.2 µM 3% | [8]; at 3.7 µM 6% | [8]; at 11.0 µM 18% | [8]; at 33.0 µM 21% | [8]; at 100.0 µM 27% | [9]; [16] -39% | [9]; [17] 6% | [9]; at 50.0 µM 33.4% | [10]; at 1.2 µM 6% | [10]; at 3.7 µM 8% | [10]; [16] 4% | [10]; at 11.0 µM 37% | [10]; at 33.0 µM 35% | [10]; [17] 37% | [10]; at 50.0 µM 48.8% | [10]; at 100.0 µM 32% | [11]; at 1.2 µM 2% | [11]; at 3.7 µM 3% | [11]; at 11.0 µM 12% | [11]; at 33.0 µM 24% | [11]; at 100.0 µM 39% | [12]; at 1.2 µM 2% | [12]; at 3.7 µM 3% | [12]; at 11.0 µM 22% | [12]; at 33.0 µM 29% | [12]; at 100.0 µM 27% | [15]; at 1.2 µM 0% | [15]; at 3.7 µM 1% | [15]; at 11.0 µM 14% | [15]; at 33.0 µM 25% | [15]; at 100.0 µM 42% | [13]; [16] -25% | [13]; [17] 40% | [13]; at 50.0 µM 23.3% | [14]; at 1.2 µM 6% | [14]; at 3.7 µM 15% | [14]; at 11.0 µM 45% | [14]; at 33.0 µM 39% | [14]; at 100.0 µM 35%
